Source: PubChem BioAssay
Activity calls are given as the source filed them. Unless noted, how the calls were made is not given here.

Tests used:
[1] = HepG2 liver cancer cell viability effects, profiling panel, resazurin fluorescence, 24 h, PK04 Diversity Set (AID 1172); details: higher = more signal; further: test concentration not given here
[2] = basal S. cerevisiae growth modulation, no modifier, primary screen, OD600, strain BY4716, 24 h, basal condition (AID 1173); details: OD600, 24 h, higher = more signal, called active from +8 up or from −8 down
[3] = MM1S myeloma cell viability, profiling panel, resazurin fluorescence, basal, 24 h, PK04 Diversity Set (AID 1174); details: higher = more signal, called active from +8 up or from −8 down;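 further: MM1S multiple myeloma cell line; test concentration not given here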
[4] = target: Dihydroorotate dehydrogenase (quinone), mitochondrial (Plasmodium falciparum (isolate 3D7)) (UniProt Q08210); assay: PfDHODH enzyme inhibitors, primary screen, biochemical, C-terminal His tag, absorbance 600 nm (AID 1175); details: DCIP absorbance 600 nm, higher = more signal, called active from +8 up or from −8 down;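 further: recombinant parasite enzyme with a five histidine tag at its C terminus; test concentration not given here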
Dihydroorotate dehydrogenase (quinone), mitochondrial (Plasmodium falciparum (isolate 3D7)), sequence (Q08210 whole entry, looked up): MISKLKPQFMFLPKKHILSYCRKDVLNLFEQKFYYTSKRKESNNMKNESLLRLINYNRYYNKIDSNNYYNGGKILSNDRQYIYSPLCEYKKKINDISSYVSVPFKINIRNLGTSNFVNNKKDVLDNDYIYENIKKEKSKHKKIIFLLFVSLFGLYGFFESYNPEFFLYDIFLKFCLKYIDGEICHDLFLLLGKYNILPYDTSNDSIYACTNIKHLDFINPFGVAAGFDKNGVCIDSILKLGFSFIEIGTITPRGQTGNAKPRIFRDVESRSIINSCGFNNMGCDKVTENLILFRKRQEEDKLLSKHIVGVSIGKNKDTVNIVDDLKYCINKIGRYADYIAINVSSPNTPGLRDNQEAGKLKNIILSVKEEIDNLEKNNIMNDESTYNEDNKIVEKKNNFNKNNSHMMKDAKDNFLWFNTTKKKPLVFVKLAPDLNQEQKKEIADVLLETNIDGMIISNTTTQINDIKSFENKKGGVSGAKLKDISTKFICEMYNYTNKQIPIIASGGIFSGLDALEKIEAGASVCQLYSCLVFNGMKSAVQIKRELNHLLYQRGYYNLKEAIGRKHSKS

[5] = P. aeruginosa biofilm formation inhibitors, primary screen, strain PAO1, LB-PBS medium, absorbance 600 nm (AID 1176); further: test concentration not given here; details: P. aeruginosa PAO1 growth/biofilm, A600, 12 h; higher = more signal
[6] = S. cerevisiae RM11-1a growth modifiers, primary screen, strain RM11-1a, OD600, basal, 24 h (AID 1177); details: OD600, 24 h, higher = more signal, called active from +8 up or from −8 down;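 further: cultures grown under basal conditions with no added stressor; test concentration not given here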
[7] = E. coli acrAB mutant growth effects, primary screen, E. coli filamentation inducers, strain DRC39, OD650, 24 h (AID 1178); details: higher = more signal, called active from +8 up or from −8 down;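 further: growth measured as culture turbidity by optical density at 650 nm; test concentration not given here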
[8] = E. coli acrAB mutant growth effects, primary screen, E. coli filamentation inducers, strain DRC39, OD650, 48 h (AID 1179);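 further: screen aims at cell division blockers that make cells filament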; details: E. coli DRC39 delta-acrAB growth, higher = more signal, called active from +8 up or from −8 down
[9] = RPMI8226 myeloma cell viability, profiling panel, resazurin fluorescence, basal, 24 h, PK04 Diversity Set (AID 1180); details: higher = more signal;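 further: RPMI8826 multiple myeloma cell line at 5000 cells per well; test concentration not given here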
[10] = target: E3 ubiquitin-protein ligase XIAP (Homo sapiens) (UniProt P98170); assay: XIAP binders, primary screen, biophysical, small-molecule microarray, fluorescence 635 nm (AID 1181); details: small-molecule microarray binding, higher = more signal;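 further: score merges 667 nm emission and signal to noise over triplicate slides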
E3 ubiquitin-protein ligase XIAP (Homo sapiens), sequence (P98170 whole entry, looked up): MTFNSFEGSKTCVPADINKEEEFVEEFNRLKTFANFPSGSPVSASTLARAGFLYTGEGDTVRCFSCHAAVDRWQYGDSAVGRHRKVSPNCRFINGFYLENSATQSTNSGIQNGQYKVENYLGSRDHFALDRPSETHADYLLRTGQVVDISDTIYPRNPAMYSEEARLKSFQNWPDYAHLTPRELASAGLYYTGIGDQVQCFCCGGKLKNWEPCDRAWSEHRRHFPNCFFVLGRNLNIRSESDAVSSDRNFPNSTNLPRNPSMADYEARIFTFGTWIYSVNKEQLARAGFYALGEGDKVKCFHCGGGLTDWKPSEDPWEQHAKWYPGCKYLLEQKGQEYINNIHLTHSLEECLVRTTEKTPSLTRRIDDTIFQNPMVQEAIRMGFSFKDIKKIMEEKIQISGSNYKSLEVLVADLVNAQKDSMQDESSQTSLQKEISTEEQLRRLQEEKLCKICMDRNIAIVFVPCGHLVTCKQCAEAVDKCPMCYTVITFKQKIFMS

Row | Structure (SMILES) | z-score [1] | z-score [2] | z-score [3] | composite z-score [4] | z-score [5] | z-score [6] | z-score [7] | z-score [8] | z-score [9] | composite z-score [10]
1 | [N-]=[N+]=NCc1ccccc1C[C@@]1(C(N)=O)N=C(c2ccc(OCCCO)cc2)O[C@@H]1c1ccccc1 | 0.0565 | -0.165 (inactive) | -1.22 (inactive) | -0.239 (inactive) | 0.563 (inactive) | 0.115 (inactive) | 0.0937 (inactive) | -1.12 (inactive) | -1.37 | -0.11
2 | CC[C@@H]1C=C(C(=O)O)[C@H](c2ccc(C#N)cc2)N1S(=O)(=O)c1ccc(C)cc1 | -0.835 | 0.965 (inactive) | -0.933 (inactive) | -1.93 (inactive) | -0.0601 (inactive) | -0.242 (inactive) | -0.266 (inactive) | -0.0211 (inactive) | -1.21 | 0.0153
3 | CCCNC(=O)[C@@]1(Sc2ccc(C)cc2)CC(=O)N(C2Cc3ccccc3C2)[C@@H]1c1ccc(CO)cc1I | -0.463 | -2.31 (inactive) | -1.67 (inactive) | -0.141 (inactive) | 0.518 (inactive) | -0.564 (inactive) | 0.599 (inactive) | -0.0019 (inactive) | -1.55 | -0.0286
4 | COc1ccc(CCNC(=O)[C@@]2(Cc3ccccc3I)c3ccccc3C(=O)N(C3CCCCC3)[C@H]2c2ccc(CO)cc2)cc1 | -0.0428 | -0.447 (inactive) | -0.0298 (inactive) | -0.145 (inactive) | 0.462 (inactive) | -2.65 (inactive) | 0.314 (inactive) | 0.197 (inactive) | -0.0337 | 0.144
5 | O=C1OCCC=C[C@H]2OC34C=CCN(Cn5nnc6ccccc65)C(=O)[C@H]3N(CCCO)C(=O)[C@@H]4C12 (stereo not given in full) | -0.614 | -0.63 (inactive) | 0.157 (inactive) | -0.535 (inactive) | -0.441 (inactive) | 0.227 (inactive) | -1.13 (inactive) | -0.951 (inactive) | -0.997 | -0.0351
6 | O=C1O[C@@H](c2ccccc2)[C@@H](c2ccccc2)N2[C@@H](c3ccc(O)cc3)[C@]3(C(=O)Nc4ccc(C#CCCO)cc43)[C@@H](C(=O)N3CCN(c4ncccn4)CC3)[C@H]12 | 1.13 | 1.94 (inactive) | 0.609 (inactive) | 0.378 (inactive) | 1.77 (inactive) | 2.96 (inactive) | 1.08 (inactive) | 0.602 (inactive) | 0.509 | -0.197
7 | [N-]=[N+]=Nc1ccccc1C[C@@]1(C(=O)N2CCOCC2)N=C(c2ccc(OCCCO)cc2)O[C@@H]1c1ccccc1 | -0.339 | -1.76 (inactive) | -0.967 (inactive) | -0.132 (inactive) | 0.413 (inactive) | -0.0584 (inactive) | 0.37 (inactive) | -0.0378 (inactive) | -0.0984 | -0.09
8 | CCCC[C@@H]1C[C@H]1[C@@H](NC(=O)c1cccs1)c1ccccc1C(F)(F)F | -0.119 | 0.866 (inactive) | -0.186 (inactive) | -0.271 (inactive) | 0.591 (inactive) | 0.742 (inactive) | -0.561 (inactive) | -0.469 (inactive) | 0.276 | 0.99
9 | COc1cc2c(cc1O)C=[N+](Cc1sc3ccccc3c1Cl)CC2 | 0.19 | -1.04 (inactive) | -1.01 (inactive) | -1.18 (inactive) | 0.034 (inactive) | -0.319 (inactive) | 0.81 (inactive) | 0.128 (inactive) | -0.496 | 0.158
10 | CCCC[C@@H](O)C1=C(COc2ccccc2)C[C@H]2C(=O)N(Cc3ccccc3)C(=O)[C@H]2[C@H]1CO | -0.78 | -1.66 (inactive) | -0.857 (inactive) | -4.48 (inactive) | -0.508 (inactive) | 0.743 (inactive) | -0.0552 (inactive) | 0.218 (inactive) | -0.301 | -0.0118
11 | O=C(NCc1ccc(F)cc1)[C@H]1C[C@H]2C(=O)NCC(=O)N2[C@H]1c1ccc(O)cc1 | -1.15 | 0.407 (inactive) | 0.0901 (inactive) | -0.0559 (inactive) | -0.0185 (inactive) | 1.23 (inactive) | -0.42 (inactive) | -0.806 (inactive) | 0.18 | -0.294
12 | COc1ccc(C#Cc2ccc3c(c2)[C@]2(C(=O)N3)[C@H](c3ccc(O)cc3)N3[C@H](c4ccccc4)[C@H](c4ccccc4)OC(=O)[C@H]3[C@@H]2C(=O)Nc2nc3ccccc3s2)cc1 | -1.11 | -0.155 (inactive) | 0.415 (inactive) | -15.8 (active) | 1.21 (inactive) | 1.2 (inactive) | 0.198 (inactive) | 0.0227 (inactive) | 1.07 | 0.289
13 | O=C1OCCC=C[C@H]2OC34C=CCN(c5ccc6ccccc6c5)C(=O)[C@H]3N(CCCO)C(=O)[C@@H]4C12 (stereo not given in full) | -0.0412 | -0.129 (inactive) | -0.284 (inactive) | -0.286 (inactive) | -0.385 (inactive) | 0.393 (inactive) | -0.127 (inactive) | -0.611 (inactive) | -0.496 | 0.158
14 | CCOC(=O)C=Cc1cccc(C)c1O | -0.156 | -10.7 (active) | -0.753 (inactive) | -0.892 (inactive) | 0.0236 (inactive) | -4.67 (inactive) | 0.0457 (inactive) | -0.944 (inactive) | -0.529 | 0.0533
15 | CN(C)CCCCCCNC(=O)[C@@H]1C[C@@H]2C(=O)N3CCC[C@H]3C(=O)N2[C@@H]1c1cccc(OCCO)c1 | -2.4 | 0.451 (inactive) | -0.727 (inactive) | -0.595 (inactive) | -0.267 (inactive) | 0.363 (inactive) | 0.0047 (inactive) | -0.391 (inactive) | -0.946 | -0.0062
16 | O=C(c1ccccc1)N1C(=O)[C@]2(Cc3ccccc31)N=C(c1ccc(OCCCO)cc1)O[C@@H]2c1ccccc1 | -2.28 | 0.964 (inactive) | -5.95 (inactive) | 0.934 (inactive) | 1.82 (inactive) | 2.14 (inactive) | -0.18 (inactive) | -1.01 (inactive) | -5.46 | 0.233
17 | C=CC[C@]1(C(=O)N2CCCCC2)N=C(c2ccc(OCCCO)cc2)O[C@H]1c1ccccc1CN=[N+]=[N-] | 0.948 | -1.03 (inactive) | -0.398 (inactive) | -0.709 (inactive) | -0.124 (inactive) | 0.0349 (inactive) | 0.552 (inactive) | 1.11 (inactive) | 0.128 | 0.354
18 | [N-]=[N+]=Nc1ccccc1C[C@]1(C(=O)NCC(O)CO)COC(c2ccc(OCCCO)cc2)=N1 (stereo not given in full) | 0.586 | -0.226 (inactive) | 0.303 (inactive) | 1 (inactive) | 1.19 (inactive) | 1.73 (inactive) | 0.87 (inactive) | -0.155 (inactive) | 0.747 | 0.0449
19 | C=C(/C(=C/C[C@H](OC(=O)c1ccncc1)c1ccc(CO)o1)c1cnc2ccccc2c1)C(C)C | -0.0499 | -1.2 (inactive) | -0.0537 (inactive) | -7.44 (inactive) | 1.16 (inactive) | 0.481 (inactive) | 0.586 (inactive) | 0.0868 (inactive) | 0.601 | -0.0749
20 | CCOC(=O)C[C@H]1[C@H](OC(=O)c2ccccc2-c2ccccc2)[C@@H](NC(=O)c2ccc3ccccc3n2)c2cc(OCCCO)ccc2N1C(=O)Cc1ccc(OC)cc1 | -0.271 | 0.64 (inactive) | -0.343 (inactive) | 0.315 (inactive) | 0.413 (inactive) | -0.384 (inactive) | -0.42 (inactive) | -0.281 (inactive) | -0.0052 | -0.408
21 | CCOC(=O)C[C@H]1[C@H](OC(=O)c2cc3ccccc3oc2=O)[C@@H](NC(=O)c2ccccc2)c2cc(OCCCO)ccc2N1C(=O)c1ccccc1 | -1.3 | -1.89 (inactive) | 0.741 (inactive) | -3.31 (inactive) | -1.02 (inactive) | -0.0038 (inactive) | -0.397 (inactive) | -0.869 (inactive) | -0.171 | -0.0559
22 | CCOC(=O)C[C@H]1[C@H](OC(=O)c2ccccc2-c2ccccc2)[C@@H](NC(=O)c2ccc3ccccc3c2)c2cc(OCCCO)ccc2N1C(=O)c1ccccc1 | -0.655 | 0.264 (inactive) | 0.0324 (inactive) | 0.198 (inactive) | -0.341 (inactive) | 0.874 (inactive) | 0.547 (inactive) | 0.203 (inactive) | 0.225 | -0.0988
23 | CCOC(=O)C1=CC[C@@H](c2ccccc2F)N(S(=O)(=O)c2ccc(C)cc2)[C@H]1c1ccccc1 | 0.325 | 0.837 (inactive) | -0.0773 (inactive) | -0.496 (inactive) | 0.698 (inactive) | 0.262 (inactive) | -0.308 (inactive) | -0.35 (inactive) | -0.781 | -0.195
24 | O=c1cccc(-c2ccc([N+](=O)[O-])cc2)o1 | 0.269 | -0.589 (inactive) | 0.697 (inactive) | -0.371 (inactive) | 0.201 (inactive) | -0.376 (inactive) | -0.0154 (inactive) | 1.34 (inactive) | -0.425 | 0.515
25 | CCCNC(=O)[C@@]1(C)c2ccccc2C(=O)N(c2ccc(C)cn2)[C@H]1c1ccc(CO)cc1 | -0.112 | -0.397 (inactive) | 0.268 (inactive) | -0.281 (inactive) | 0.484 (inactive) | -0.306 (inactive) | -0.398 (inactive) | -0.586 (inactive) | -0.388 | -0.127
26 | C#Cc1cc2ccccc2oc1=O | 0.236 | -5.07 (inactive) | -1.05 (inactive) | -0.748 (inactive) | -0.0322 (inactive) | -0.874 (inactive) | -1.46 (inactive) | -1.25 (inactive) | -1.14 | -0.172
27 | COc1ccc([Si](C)(C)[C@@H]2[C@@H](CC(=O)N3CCC[C@H]3CO)O[C@]3(C(=O)N(Cc4cccc(N5C(=O)COc6ccccc65)c4)c4ccccc43)[C@H]2C)cc1 | -1.58 | 0.107 (inactive) | -3.43 (inactive) | -1.54 (inactive) | 0.425 (inactive) | 0.0195 (inactive) | 0.719 (inactive) | 0.374 (inactive) | -5.39 | -0.102
